Compounds with a hit are over-represented: about 12% of the library has one in this group of screens.
Shiga toxin inh = blocks Shiga toxin action in Vero cells | Vero cells, Shiga toxin protein synthesis inhibition reporter | hit rate 9.2% among 290,000 | inhibition, % at 38.7 µM; in the data active means inhibition mostly above about 28%, no sharp cut-off; inactive means mostly below about 43%; further: 0% is about no effect
NS1 inh = blocks influenza NS1 protein function | Potency, µM (highest dose often 46.1 µM), for the others: at the highest dose activity, positive = more growth | hit rate 0.4% among 270,000 | AID 2326; further: potency means the concentration at half of the fitted maximal effect; actives are rising curves; nearly all actives have a fitted effect of over 50% in size
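Growth recovery, yeast-based: influenza A NS1 expressed in S. cerevisiae causes slow growth, and suppressors are detected by OD600. The parent strain without NS1 is used as positive control.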
SARS PLP yeast = blocks SARS-CoV papain-like protease in a yeast assay. S. cerevisiae expressing SARS-CoV PLpro, growth rescue. Potency, µM (doses to about 32.9 µM), inactives show at the top dose activity, positive = growth rescue, actives largely listed as activators. hit rate 0.19% among 330,000; further: potency means the concentration at half of the fitted maximal effect; 0% is about no effect; nearly all actives have a fitted effect of over 55% in size
Cycloheximide cs = counter-screen hit for Shiga toxin inhibitors, cycloheximide | max response, % | hit rate 12% among 300,000 | cell reporter, cycloheximide protein synthesis inhibition counterscreen | AID 2314; in the data active means max response mostly above about 13%, no sharp cut-off; inactive means mostly below about 14%; further: read at 38.3 µM for the half of the compounds with a filed dose; 0% is about no effect
The depositor's hits bear a star. Unless noted, the call rests on the fitted dose curve.

How did O=C(CSCC(=O)N1CCOCC1)Nc1nc(-c2ccccc2)cs1 do in these assays?
Shiga toxin inh: 84.2*; NS1 inh: -9.2%; SARS PLP yeast: 1.0%; Cycloheximide cs: 34.6*

How did CCOC(=O)C1=C(C)N(c2ccc(C)c(C)c2)C(=O)/C1=C\c1ccco1 do in these assays?
Shiga toxin inh: 17.3; NS1 inh: 7.9%; SARS PLP yeast: 3.2%; Cycloheximide cs: -3.3

What do the screens show for `CC(=O)c1c(C)nc(Nc2nc3ccccc3s2)nc1C`?
Shiga toxin inh: 98.1*; NS1 inh: -3.8%; SARS PLP yeast: 0.2%; Cycloheximide cs: 68.0*

What do the screens show for `O=C(/C=C/Nc1ccccc1C(=O)O)c1cccs1`?
Shiga toxin inh: 74.9*; NS1 inh: -19.8%; SARS PLP yeast: 15.3%; Cycloheximide cs: 33.0*

How did N#Cc1c2n(c(=S)n(-c3ccc(OC(F)F)cc3)c1=O)CCCCC2 do in these assays?
Shiga toxin inh: 20.3; SARS PLP yeast: 5.4%; Cycloheximide cs: -4.7

How did CCOc1ccccc1NC(=O)c1nnn(-c2ccc3c(c2)OCCO3)c1N do in these assays?
Shiga toxin inh: 64.0*; NS1 inh: -0.1%; SARS PLP yeast: -20.9%; Cycloheximide cs: 26.0*

How did O=C(Nc1ccccc1N1CCOCC1)c1ccc(Br)o1 do in these assays?
Shiga toxin inh: -17.2; NS1 inh: -13.8%; SARS PLP yeast: -3.0%; Cycloheximide cs: 10.4

What do the screens show for `C=CCn1c(C)cc(-c2csc(NCC)n2)c1C`?
Shiga toxin inh: 89.3*; NS1 inh: 1.4%; SARS PLP yeast: -4.5%; Cycloheximide cs: 43.2*

How did Cc1ccc(Sc2ccc(CN3CCCCC3)cc2[N+](=O)[O-])cc1 do in these assays?
Shiga toxin inh: -16.2; NS1 inh: -1.8%; SARS PLP yeast: -0.5%; Cycloheximide cs: -0.8

How did O=C(OCC#CCSc1nnc(-c2cccc3ccccc23)o1)c1ccc(F)cc1 do in these assays?
SARS PLP yeast: 3.9%

Results for Cc1ccc(OCCn2cc(/C=N/NC(=O)c3ccncc3)c3ccccc32)cc1 ?
Shiga toxin inh: 22.3; NS1 inh: 13.6%; SARS PLP yeast: inconclusive; Cycloheximide cs: -1.9

Results for Cc1sc(=NC(=O)c2ccco2)n(C)c1-c1ccc(F)cc1 ?
Shiga toxin inh: 126.0*; NS1 inh: -46.5%; SARS PLP yeast: -9.0%; Cycloheximide cs: 43.6*

Results for CCCCN(C)CCCNC(=O)c1cccc(N2CCCC2=O)c1 ?
Shiga toxin inh: -11.2; NS1 inh: -4.8%; SARS PLP yeast: -1.9%; Cycloheximide cs: 3.4

How did CCC(=O)Nc1ccccc1 do in these assays?
Shiga toxin inh: -2.8; NS1 inh: -2.1%; SARS PLP yeast: 5.0%; Cycloheximide cs: -2.8

What do the screens show for `C#CCn1c(=NC(=O)c2ccc(Br)s2)sc2cccc(OC)c21`?
Shiga toxin inh: 72.7*; NS1 inh: 14.4%; SARS PLP yeast: -1.1%; Cycloheximide cs: 19.4*

How did COc1ccc(-c2cc(C(=O)Nc3cc(Cl)ccc3O)no2)cc1 do in these assays?
Shiga toxin inh: 69.9*; NS1 inh: -0.2%; SARS PLP yeast: -2.9%; Cycloheximide cs: 37.9*

Results for O=C(O)Cc1ccc(NC(=O)Nc2ccc3c(c2)OCO3)cc1 ?
Shiga toxin inh: 47.0*; NS1 inh: 4.2%; SARS PLP yeast: 8.7%; Cycloheximide cs: 34.8*

What do the screens show for `O=C1CC(C(=O)Nc2ccc(Cl)cc2[N+](=O)[O-])C2(CCCCC2)O1` (configuration not stated)?
Shiga toxin inh: -1.5; NS1 inh: -1.4%; SARS PLP yeast: 14.9%; Cycloheximide cs: -3.9

How did COc1ccc(OC)c(CN(CCN2CCOCC2)C(=O)Nc2ccccc2)c1 do in these assays?
Shiga toxin inh: 43.1*; NS1 inh: -14.1%; SARS PLP yeast: 3.0%; Cycloheximide cs: 9.2

How did CCNC(=S)N/N=C/c1cc(C)n(-c2ccc(Cl)cc2)c1C do in these assays?
Shiga toxin inh: 65.5; SARS PLP yeast: -3.7%; Cycloheximide cs: 21.2*

Results for NC(=S)NNc1cccc2cccnc12 ?
Shiga toxin inh: 38.7*; NS1 inh: 0.3%; SARS PLP yeast: -0.1%; Cycloheximide cs: 19.4*

Results for O=C(Nc1cccc(C(=O)N2CCCCCC2)c1)c1ccco1 ?
Shiga toxin inh: -2.0; NS1 inh: -1.5%; SARS PLP yeast: 1.1%; Cycloheximide cs: 10.4*

How did Cc1cc(C)n2nc(C(=O)OCC(=O)Nc3cc(Cl)ccc3C)nc2n1 do in these assays?
SARS PLP yeast: 0.2%

Results for COc1ccc(NS(=O)(=O)c2ccc(NC(=O)c3ccc(CN4CCOCC4)cc3)cc2)cc1 ?
Shiga toxin inh: -15.9; NS1 inh: 4.5%; SARS PLP yeast: 13.3%; Cycloheximide cs: 8.2

How did CNC(C(=O)c1ccccc1)C(OC)c1ccc(C)cc1 (configuration not stated) do in these assays?
Shiga toxin inh: 44.0*; NS1 inh: 2.0%; SARS PLP yeast: inconclusive; Cycloheximide cs: 11.4*

What do the screens show for `CCC1CSC(Nc2ccc(C(=O)/C=C/c3cccc(C)c3)cc2)=N1` (configuration not stated)?
Shiga toxin inh: -2.0; NS1 inh: 12.7%; SARS PLP yeast: -11.3%; Cycloheximide cs: 13.0*

Results for CC(NC(=O)CNC(=O)OCc1ccccc1)C(=O)N1CC(O)CC1C(=O)OCc1ccccc1 (configuration not stated) ?
Shiga toxin inh: 14.9; NS1 inh: -4.8%; SARS PLP yeast: 3.3%; Cycloheximide cs: -3.8

What do the screens show for `CS(=O)(=O)N1CCN(c2nc(-c3ccc(F)cc3)cs2)CC1`?
Shiga toxin inh: -4.3; NS1 inh: 3.1%; SARS PLP yeast: -8.6%; Cycloheximide cs: -2.1

How did CCC1Oc2ccccc2N(CC(=O)NC2CCCCC2C)C1=O (configuration not stated) do in these assays?
Shiga toxin inh: 16.0; NS1 inh: -7.7%; SARS PLP yeast: 0.9%; Cycloheximide cs: 1.9

Results for CS(=O)(=O)Nc1ccc(C(=O)Nc2ccc3c(c2)OCCO3)cc1 ?
Shiga toxin inh: 54.6; NS1 inh: 7.1%; SARS PLP yeast: 6.2%; Cycloheximide cs: 25.1*

What do the screens show for `O=C(c1noc2c1CCCC2)N1CCN(c2ccccc2)CC1`?
Shiga toxin inh: 82.5; NS1 inh: -14.4%; SARS PLP yeast: 2.4%; Cycloheximide cs: 20.5*

How did COc1ccc(-c2nnc(SCC(=O)NNC(=O)Cc3ccccc3)n2C)cc1OC do in these assays?
Shiga toxin inh: -4.0; NS1 inh: -4.5%; SARS PLP yeast: 6.6%; Cycloheximide cs: -1.8

How did OCC1(Cc2ccccc2F)CCCN(CC2CCCCC2)C1 (configuration not stated) do in these assays?
NS1 inh: 1.7%; SARS PLP yeast: -0.8%; Cycloheximide cs: -2.4

What do the screens show for `COc1cc(C(N)=O)ccc1OCc1ccccc1`?
Shiga toxin inh: 84.9; NS1 inh: -6.1%; Cycloheximide cs: 24.0

How did O=C(CNS(=O)(=O)c1ccc2ccccc2c1)OCC(=O)c1ccc(Br)s1 do in these assays?
Shiga toxin inh: 15.4; NS1 inh: 2.3%; SARS PLP yeast: 12.9%; Cycloheximide cs: -0.6

What do the screens show for `N=C1S/C(=C\c2ccco2)C(=O)N1c1ccc2c(c1)OCO2`?
Shiga toxin inh: 74.1*; NS1 inh: 1.9%; SARS PLP yeast: -1.4%; Cycloheximide cs: 32.6*

How did CCc1ccc(NC(=O)CSc2ccc(-c3ccco3)nn2)cc1 do in these assays?
Shiga toxin inh: 23.6; SARS PLP yeast: -2.3%; Cycloheximide cs: 17.5*

Results for Cc1ccc(Cn2ccc(NC(=O)c3cc(C)on3)n2)cc1 ?
Shiga toxin inh: 51.6; NS1 inh: -13.3%; SARS PLP yeast: 3.1%; Cycloheximide cs: 29.1*

Results for CC(C)CCn1cnc2c(cnn2-c2ccc(F)cc2)c1=O ?
Shiga toxin inh: 59.5*; NS1 inh: 0.3%; SARS PLP yeast: 3.5%; Cycloheximide cs: 36.0*

How did O=C(/C=C/c1cccc(F)c1)Nc1nccs1 do in these assays?
Shiga toxin inh: 117.2*; SARS PLP yeast: 0.5%; Cycloheximide cs: 46.5*
